Assay outcomes deposited in PubChem BioAssay by National Center for Advancing Translational Sciences (NCATS).
Sampled rows, rich in hits. Any-hit rate of the full collection: about 11%.
ALDH1A1 block: qHTS Assay for Inhibitors of Aldehyde Dehydrogenase 1 (ALDH1A1). Purified ALDH1A1, NADH fluorescence, propionaldehyde substrate. Potency, µM (doses to about 75.3 µM), usual class: inhibitors. 220,000 compounds, 7.3% hits. AID 1030, 2008
PNC inhibitor: High Content Assay for Compounds that inhibit the Assembly of the Perinucleolar Compartment | PC3M PTB-GFP, PNC prevalence imaging, 16 h; hits give low values | activity change (PNC), negative = inhibition, % at 10 µM | 140,000 compounds, 3.1% hits | AID 2417, 2010;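 active = readout at or below -70, meaning at least 70% loss of cells showing the perinucleolar compartment, a nuclear body marking cancer cells; inconclusive = readout between -30 and a set limit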
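Compounds are pinned in duplicate onto adhered PC3M cells stably expressing GFP-tagged PTB and incubated 16 h at 37 C. Cells are then fixed, nuclei stained with Hoechst, and PNC-positive cells counted.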
HPGD inh: qHTS Assay for Inhibitors of HPGD (15-Hydroxyprostaglandin Dehydrogenase) | AID 894, 2007 | 15-hydroxyprostaglandin dehydrogenase [NAD(+)] (Homo sapiens), P15428 | 150,000 compounds, 4.3% hits | purified HPGD, NADH fluorescence kinetic, PGE2 substrate | Potency, µM, actives largely listed as inhibitors
Target sequence (P15428 whole entry, looked up): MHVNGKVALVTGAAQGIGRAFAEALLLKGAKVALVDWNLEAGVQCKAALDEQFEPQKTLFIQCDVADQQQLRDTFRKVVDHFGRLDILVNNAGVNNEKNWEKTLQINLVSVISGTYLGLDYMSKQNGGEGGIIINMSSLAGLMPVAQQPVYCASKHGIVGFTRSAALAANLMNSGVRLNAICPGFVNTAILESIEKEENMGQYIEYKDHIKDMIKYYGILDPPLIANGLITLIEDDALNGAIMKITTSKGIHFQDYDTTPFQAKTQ
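NADH formation kinetics: reaction with 30 uM PGE2 and 1 mM NAD+ (final), 20 nM enzyme, Tris-HCl pH 8 with Tween 20, after 15 min compound preincubation at room temperature. Fluorescence change, last versus first of five reads.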
A number is an active result; . = inactive; ? = inconclusive; / = no result shown; [ ] = remark or other dose. Unless noted, calls follow the shape of the dose curve; as a rule, active = well fitted inhibition curve with a large enough effect (not every such curve was filed as active); inconclusive = small, poorly fitted or top-dose-only effect, or another doubt; inactive = no such curve, though single readings can be large or run the other way.

SMILES	ALDH1A1 block	PNC inhibitor	HPGD inh
O=C(NC(c1ccccc1)c1ccccc1)N1CCOCC1	.	/	/
Cc1cc(C(=O)N/N=C/c2ccco2)c2ccccc2n1	.	.	.
CC1(C2CC2)NC(=O)N(CC(=O)Nc2ccccc2-c2ccccc2)C1=O (configuration not stated)	18µM	/	/
COC(=O)c1ccc(C(=O)OC)c(-n2c(=O)c3ccccc3c3ccccc3c2=O)c1	?	.	.
C#CCN(C)CCCOc1ccc(Cl)cc1Cl	.	.	14µM
COc1ccc2c(c1)O[C@@H](c1cccc(C(F)(F)F)c1)[C@H](OC(=O)Nc1ccc(C)c(Br)c1)C2=O	.	/	.
COC(=O)Sc1nc(N2CCOCC2)c2c(c1C#N)CC(C)(C)OC2	14µM	-116	/
CC(=O)c1sc2nc(CSc3nnnn3-c3ccccc3)[nH]c(=O)c2c1C	25.1µM	/	/
Cc1nc(SCC(=O)NCc2cccs2)nc(C)c1C	.	/	/
COc1ccc(C)cc1NC(=O)c1ccccc1NS(=O)(=O)c1cccc2cccnc12	.	.	.
Cc1ccc(S(=O)(=O)N2CCCC(c3nc(-c4ccc(C)o4)no3)C2)cc1 (configuration not stated)	?	.	.
Cc1cc(Cl)ccc1NC(=S)NCc1cccs1	.	?	?
O=S(=O)(NC1=NCCC1)c1cccc(NC(=S)NCCc2ccccc2)c1	?	?	.
O=C(COc1cccnc1[N+](=O)[O-])NCc1ccco1	.	/	/
CC1(C)CC(=O)c2c(oc3cc(O)c(O)cc23)C1	2µM	.	6.31µM
O=C(Cn1cnc2c(nnn2-c2cccc(Cl)c2)c1=O)NCc1ccccc1	.	/	/
O=C(O)c1ccc(N2CCS(=O)(=O)CC2)cc1	.	/	/
Clc1ccc(-c2nnc(CSc3nnc(-c4cccs4)o3)o2)cc1	.	.	.
CC1(C)CC(=O)C(Sc2nnc(-c3ccc(O)cc3)n2CC2CCCO2)C(=O)C1 (configuration not stated)	18.9µM	?	.
CSc1ccc(/C=C(\C#N)C(=O)NC2CCCCC2)cc1	?	?	.
CCCc1c(O)nc(SCC(=O)O)[nH]c1=O	.	/	/
COc1ccc(OC)c(C2=NNC(=NCc3ccc4c(c3)OCO4)SC2)c1	?	.	?
O=C(c1ccccc1)c1coc2ccc(O)c(Cl)c12	?	.	14µM
NC(=O)c1ccc(NC(=O)COC(=O)c2ccccc2Nc2ccccc2)cc1	.	/	/
COc1ccc(N=C2S/C(=C\c3ccco3)C(=O)N2CC(C)C)cc1	?	.	.
SMILES	ALDH1A1 block	PNC inhibitor	HPGD inh
COc1ccc(C2C(Oc3ccccc3)C(=O)N2c2cc(C)ccc2C)cc1OC (configuration not stated)	.	-89	.
COCCCNC(=S)Nc1ccc(N2CCCCC2)cc1	.	/	/
COc1cccc(C(=O)/C=C/Nc2cc(C)ccc2O)c1	25µM	.	?
C[C@@]12C(=O)OC(=O)[C@]1(C)[C@H]1CC[C@@H]2O1	.	/	.
CCOC(=O)c1c(C)oc2c(CC(=O)c3ccccc3)c(Cl)c(O)c(O)c12	.	.	7.1µM
Cn1cc(C=C2C(=O)CC(C)(C)CC2=O)c2ccccc21	1.3µM	.	.
O=C(CSc1nnc(Cc2cccs2)n1-c1ccccc1)NC1CCCCC1	.	.	.
CC1=CC(C)(C)N(C(=O)CSc2ncn[nH]2)c2ccccc21	13µM	?	.
CC1(C)CC(=O)C2=C(C1)OC(N)=C(C#N)C21CCN(C(=O)OCc2ccccc2)CC1	10µM	.	.
S=C(NCc1cccs1)Nc1cccc(Cl)c1	.	.	13µM
O=C(CCc1nc2ccccc2s1)OCc1ccccc1F	.	.	/
Cc1cc(NS(=O)(=O)c2ccc(NC(=S)NC(=O)c3ccc(C(C)(C)C)cc3)cc2)no1	13µM	.	18µM
CSC1=C(C#N)C(c2cccs2)CC(=O)N1C (configuration not stated)	?	.	.
Cc1ccc(C(=O)NC(=S)Nc2ccccc2C(F)(F)F)c(C)c1	13µM	.	.
COc1cc2c3cc1Oc1cc(ccc1O)C[C@@H]1c4c(cc(OC)c(O)c4Oc4ccc(cc4)C[C@H]3[N+](C)(C)CC2)CC[N+]1(C)C	.[13.5 µM]	/	.
CN=C(C)/C(C(=O)OC)=C(/O)c1ccc(Cl)cc1Cl	.	/	/
O=C(CCc1ccccc1)N1CCN(c2ccc(F)cc2)CC1	.	/	/
Cc1cc(Nc2ccccc2F)n2ncnc2n1	.	?	.
Cc1ccc(C(=O)N/N=C\c2cc3c(cc2Br)OCO3)s1	?	.	?
CC(C)NS(=O)(=O)c1ccc(CCC(=O)NCc2ccncc2)cc1	.	/	/
CC(=O)c1ccc(NS(=O)(=O)c2ccc(C(C)(C)C)cc2)cc1	13µM	/	/
O=C1CCCN1CCC1CCCCN1Cc1nc(-c2cnccn2)no1 (configuration not stated)	.	/	/
COc1ccc(CC(=O)NC2CCN(CC(=O)Nc3ccc4c(c3)OCCO4)CC2)cc1OC	.	.	.
CCOC(=O)c1sc(NC(=O)CCCn2nc([N+](=O)[O-])c(Cl)c2C)c(C(=O)OCC)c1C	.	.	.
Cn1c(N=NC(=O)c2ccccc2)c(O)c2ccccc21	?	-86.1	.
SMILES	ALDH1A1 block	PNC inhibitor	HPGD inh
CN(C)c1ccc(/C=C/C=N/Nc2nc(N3CCOCC3)nc(N3CCOCC3)n2)cc1	.	/	/
COc1cccc(CN2CCN(Cc3cc(OC)c(OC)cc3[N+](=O)[O-])CC2)c1	25µM	.	.
COc1ccc(NC(=O)C(C)Sc2nnc3c4c(nc(-c5ccc(OC)cc5)n23)CC(C)(C)OC4)cc1 (configuration not stated)	.	.	/
N#C/C(=C\c1ccc(-c2ccccc2[N+](=O)[O-])o1)C(=O)N1CCOCC1	.	/	/
CN(C)C(CNC(=O)/C=C/c1cccc(Cl)c1)c1ccccc1 (configuration not stated)	.	/	/
CCOc1ccc(S(=O)(=O)NCCCN2CCCC2=O)cc1	.	/	/
CC1(C)CC(=O)C2=C(C1)N(c1ccc(F)cc1)C(=O)NC2(C(F)(F)F)C(F)(F)F	10µM	.	.
O=C(CCN1C(=O)C2C3C=CC(C3)C2C1=O)N1CCN(c2cccc(Cl)c2)CC1 (configuration not stated)	7.9µM	.	.
CSc1ccc(CNc2ccc(Cl)cc2)cc1	.	.	.
Cc1ccc(-n2nnnc2SC(C)C(N)=O)c(C)c1 (configuration not stated)	.	.	.
CCOC(=O)NCC(C#CCN(CC)CC)N(CC)CC (configuration not stated)	.	-92.8	.
COc1ccccc1CNc1cc(-c2c(C)noc2C)ncn1	.	/	/
O=C(c1cccc(Br)c1)N1CCCC1	.	.	18µM
Cc1ccccc1OCC(O)Cn1c(Br)nc2c1c(=O)[nH]c(=O)n2C (configuration not stated)	.	/	/
O=c1c2cnn(-c3ccccc3)c2nc(-c2cccs2)n1-c1cccc(Cl)c1	?	.	?
Cc1cc(C)cc(N(CC(=O)Nc2ccccc2-c2ccccc2)S(=O)(=O)c2ccccc2)c1	.	.	10µM
CC(Nc1n[nH]c(=O)[nH]c1=O)C(=O)N/N=C/c1cccs1 (configuration not stated)	.	/	/
COc1ccc(-n2c(SCC(=O)Nc3nccs3)nnc2-c2ccoc2C)cc1	.	.	.
Cc1nn(C)c(Oc2ccccc2)c1CCNC(=O)CCl	22.4µM	/	/
COCCCN=C1NN=C(c2cc(C)n(Cc3ccco3)c2C)CS1	.	-108	.
